Test results published in PubChem BioAssay (NCI).
Compounds without any hit were thinned out: in the full panel of roughly 83,000, 20% have a hit.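 A percent growth of 40 corresponds to 60% growth inhibition; 0 means no net growth; -100 means all cells died. Active threshold: below 10.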 Calls of active or inactive are those of the source.

Key:
Assay in all cases: NCI-60 one-dose screen, 48 h (100 = growth as untreated, 0 = no growth, -100 = all killed)
Settings in all cases: 10 µM unless noted
HCT-15 colon = system: HCT-15 colon
HT29 colon = system: HT29 colon
SNB-75 CNS = system: SNB-75 CNS
SNB-19 CNS = system: SNB-19 CNS
U251 CNS = system: U251 CNS
PC-3 prostate = system: PC-3 prostate
SK-MEL-5 melanoma = system: SK-MEL-5 melanoma
UACC-62 melanoma = system: UACC-62 melanoma
LOX IMVI melanoma = system: LOX IMVI melanoma
SK-MEL-28 melanoma = system: SK-MEL-28 melanoma
SK-MEL-2 melanoma = system: SK-MEL-2 melanoma
EKVX NSCLC = system: EKVX NSCLC
SN12C renal = system: SN12C renal
UO-31 renal = system: UO-31 renal
TK-10 renal = system: TK-10 renal
ACHN renal = system: ACHN renal
CAKI-1 renal = system: CAKI-1 renal
A498 renal = system: A498 renal
CCRF-CEM leukemia = system: CCRF-CEM leukemia
MOLT-4 leukemia = system: MOLT-4 leukemia

Measured: growth

CS(=O)(=O)Nc1cc(-c2ccc3ncc(C#N)c(NCc4ccccc4F)c3c2)cnc1Cl
inactive: HT29 colon 11% | SNB-75 CNS 26.3% | SNB-19 CNS 12.8% | U251 CNS 11.5% | SN12C renal 16.8% | ACHN renal 10.9% | CCRF-CEM leukemia 13.3%
active: HCT-15 colon 8.34% | PC-3 prostate 6.54% | SK-MEL-5 melanoma -93.6% | UACC-62 melanoma -20.7% | LOX IMVI melanoma -41.9% | SK-MEL-28 melanoma 5.71% | SK-MEL-2 melanoma -52.3% | EKVX NSCLC 0.584% | UO-31 renal 4.65% | TK-10 renal -11.1% | CAKI-1 renal -8.09% | A498 renal -42.9% | MOLT-4 leukemia -15.8%

NC(=O)c1cccc(-n2ccc3cc(NC(=O)Nc4ccc(N5CCOCC5)c(C(F)(F)F)c4)ccc32)n1
active: HT29 colon 4.89% | SNB-75 CNS -24.4% | SNB-19 CNS 2.44% | U251 CNS 0.717% | PC-3 prostate 5.77% | SK-MEL-5 melanoma -79.6% | UACC-62 melanoma -16.1% | LOX IMVI melanoma -10.9% | SK-MEL-28 melanoma -0.669% | SK-MEL-2 melanoma 1.78% | UO-31 renal 4.85% | TK-10 renal -7.65% | CAKI-1 renal 6.33% | A498 renal -57.1% | CCRF-CEM leukemia 1.21% | MOLT-4 leukemia -38.9%
inactive: HCT-15 colon 10.4% | EKVX NSCLC 11.2% | SN12C renal 14.1% | ACHN renal 11.6%

Cc1cc(-c2ccc(Cl)cc2)n(Cc2nnc(SCC(=O)Nc3ccc(S(N)(=O)=O)cc3)n2C2CCCCC2)n1
inactive: HCT-15 colon 98.4% | HT29 colon 108% | SNB-75 CNS 118% | SNB-19 CNS 97.6% | U251 CNS 101% | PC-3 prostate 101% | SK-MEL-5 melanoma 100% | UACC-62 melanoma 99.2% | LOX IMVI melanoma 101% | SK-MEL-28 melanoma 106% | SK-MEL-2 melanoma 106% | EKVX NSCLC 103% | SN12C renal 105% | UO-31 renal 82.3% | TK-10 renal 106% | ACHN renal 104% | CAKI-1 renal 99.4% | A498 renal 111% | CCRF-CEM leukemia 114% | MOLT-4 leukemia 141%

CCCn1cnc2c(c1=N)C(c1ccc(OC)cc1)c1sc3c(C)cccc3c1O2 (stereo not given)
active: HT29 colon 7.24% | PC-3 prostate 6.95% | A498 renal -21.4% | CCRF-CEM leukemia 3.52%
inactive: HCT-15 colon 14.6% | SNB-75 CNS 17.8% | SNB-19 CNS 24% | U251 CNS 20.6% | SK-MEL-5 melanoma 40.3% | UACC-62 melanoma 14.3% | LOX IMVI melanoma 25.1% | SK-MEL-28 melanoma 53.9% | SK-MEL-2 melanoma 36.9% | EKVX NSCLC 40.9% | SN12C renal 19% | UO-31 renal 27.2% | TK-10 renal 94.2% | ACHN renal 31.8% | CAKI-1 renal 25.8% | MOLT-4 leukemia 17%

O=C(CN1CCN(c2cc(=O)n(-c3ccccc3)c3ccccc23)CC1)Nc1ccc(F)cc1
inactive: HCT-15 colon 69.2% | HT29 colon 81% | SNB-75 CNS 77.2% | SNB-19 CNS 77.3% | U251 CNS 80.2% | PC-3 prostate 64.6% | SK-MEL-5 melanoma 16.9% | UACC-62 melanoma 55.3% | LOX IMVI melanoma 67.4% | SK-MEL-28 melanoma 86.2% | SK-MEL-2 melanoma 87.9% | EKVX NSCLC 48.7% | SN12C renal 77.7% | UO-31 renal 40.6% | TK-10 renal 73.1% | ACHN renal 65.4% | CAKI-1 renal 63.7% | A498 renal 53.6% | CCRF-CEM leukemia 70% | MOLT-4 leukemia 44.4%

O=C(CN1CCN(c2cc(=O)[nH]c3ccc(F)cc23)CC1)Nc1ccc(Cl)cc1
inactive: HCT-15 colon 79.3% | HT29 colon 100% | SNB-75 CNS 13% | SNB-19 CNS 21.3% | U251 CNS 42.6% | PC-3 prostate 78.6% | SK-MEL-5 melanoma 80.9% | UACC-62 melanoma 47.9% | LOX IMVI melanoma 75.2% | SK-MEL-28 melanoma 82.3% | SK-MEL-2 melanoma 66.2% | EKVX NSCLC 69.9% | SN12C renal 60.8% | UO-31 renal 75.2% | TK-10 renal 62.2% | ACHN renal 57% | CAKI-1 renal 72.6% | A498 renal 54.9% | CCRF-CEM leukemia 98.2% | MOLT-4 leukemia 92.4%

O=c1c2ccccc2nc(COc2ccccc2)n1NS(=O)(=O)c1ccc(Cl)cc1
inactive: HCT-15 colon 54.4% | HT29 colon 80% | SNB-75 CNS 36.9% | SNB-19 CNS 79.8% | U251 CNS 87.8% | PC-3 prostate 82.7% | SK-MEL-5 melanoma 94.5% | UACC-62 melanoma 76.9% | LOX IMVI melanoma 83.6% | SK-MEL-28 melanoma 87.1% | SK-MEL-2 melanoma 74.7% | EKVX NSCLC 74.8% | SN12C renal 76.6% | UO-31 renal 62.7% | TK-10 renal 153% | ACHN renal 92.8% | CAKI-1 renal 73.1% | A498 renal 63.3% | CCRF-CEM leukemia 97% | MOLT-4 leukemia 69.5%
